Results reported in PubChem BioAssay (EPA / NIEHS).
Results filed as inconclusive are left out. Calls of active or inactive are those of the source. Rule for the calls, unless noted: active = hit-call score of the fitted dose curve at least 0.9, where 1 is the maximum; inactive = score below 0.9.

What was measured:
[1] = CCTE_Mundy_HCI_Cortical_Synap_Neur_Matur_NeuriteSpotCountPerNeuron: CCTE's Synaptogenesis and Neurite Maturation Assay in rat cortical cells for Neurite Spot Count per Neuron Count, Mundy Lab (AID 2284215)
Method in brief: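 Rat primary cortical cultures given AraC at DIV 5, dosed from DIV 7 to DIV 12 with media change. Fixed, stained for MAP2, synaptophysin and Hoechst; neurite-associated synaptophysin puncta per neuron quantified by high-content imaging versus DMSO.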

[2] = CCTE_Mundy_HCI_Cortical_Synap_Neur_Matur_SynapseCount: CCTE's Synaptogenesis and Neurite Maturation Assay in rat cortical cells for Synapse Count, Mundy Lab (AID 2284218)
Method in brief: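 High-content imaging of synaptophysin puncta per MAP2-positive neuron (Hoechst nuclei) in rat cortical cells exposed DIV 7–12 after glial arrest with AraC at DIV 5; decrease relative to DMSO scored.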

[3] = CCTE_Mundy_HCI_Cortical_Synap_Neur_Matur_CellBodySpotCount: CCTE's Synaptogenesis and Neurite Maturation Assay in rat cortical cells for Cell Body Spot Count, Mundy Lab (AID 2284223)
Method in brief: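 Primary rat cortical cultures, AraC added at DIV 5; dosed DIV 7 through DIV 12 […]. Fixed, stained for MAP2 and synaptophysin with Hoechst; cell body-associated synaptophysin puncta per neuron counted by high-content imaging, loss vs DMSO.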

[4] = UKN2_HCS_IMR90_cell_viability: Viability Assessment in the University of Konstanz (UKN) Leist Lab Neural Crest Cell Migration Assay in human induced IMR90 Pluripotent Stem Cells (UKN2) (AID 2284233);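 note: viability of neural crest cells differentiated from IMR90 iPSC measured by calcein-AM fluorescence imaging; cells exposed to compound for 24 h after a 24 h migration phase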
Method in brief: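 cMINC format, iPSC-derived neural crest (IMR90); 24 h migration (EGF/FGF, N2-S), then 24 h toxicant. Calcein-AM/H-33342 stain 30 min; fluorescence intensity by HCS; DMSO-normalised, bidirectional fitting.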

[5] = CCTE_Mundy_HCI_Cortical_NOG_NeuronCount: CCTE's Neurite Outgrowth Assay in rat cortical cells for Neuron Count, Mundy Lab (AID 2284236; active = hit-call score of the fitted dose curve at least 0.9, where 1 is the maximum;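 note: neurons counted by imaging betaIII-tubulin and Hoechst stained cortical cells; cells exposed to compound for about 48 hours before fixation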)
Method in brief: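 Read-out: neuron number by high-content imaging of betaIII-tubulin (Alexa Fluor-488) and Hoechst-labelled rat primary cortical cells.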

[6] = CCTE_Mundy_HCI_Cortical_NOG_BPCount: CCTE's Neurite Outgrowth Assay in rat cortical cells for Branch Point Count, Mundy Lab (AID 2284237)
Method in brief: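 Measured 50.33 h after dosing, this morphology endpoint uses rat primary cortical cultures labelled for betaIII-tubulin. Branch points are quantified by high-content imaging, with DMSO as negative control and baseline.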

[7] = CCTE_Mundy_HCI_hNP1_Casp3_7: CCTE's Caspase-Glo 3/7 Assay in human neuroprogenitor cells for Apoptosis, Mundy Lab (AID 2284240)
Method in brief: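 Neuroepithelial-lineage stem cells from WA09 embryonic cells were treated with chemicals after 40–44 h of culture. Twenty-four hours later, caspase-3/7 activation was detected luminescently after a 30 min room-temperature reagent step, with DMSO as baseline.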

[8] = CCTE_Mundy_HCI_hNP1_CellTiter: CCTE's Cell Titer-Glo 2 Assay in human neuroprogenitor cells for Viability, Mundy Lab (AID 2284241; active = hit-call score of the fitted dose curve at least 0.9, where 1 is the maximum)
Method in brief: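 Measures ATP content in human neural progenitors derived from WA09 embryonic cells. Read-out at 26.5 hours after dosing, with DMSO serving as the negative control and baseline.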

[9] = CCTE_Mundy_HCI_Cortical_Synap_Neur_Matur_NeuronCount: CCTE's Synaptogenesis and Neurite Maturation Assay in rat cortical cells for Neuron Count, Mundy Lab (AID 2284242; active = hit-call score of the fitted dose curve at least 0.9, where 1 is the maximum)
Method in brief: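 Neuron counts come from automated high-content imaging of Hoechst nuclei and MAP2/synaptophysin immunostaining at DIV 12, with loss of signal judged against DMSO. Cultures of rat cortical cells had glial growth arrested by AraC at DIV 5; chemical exposure began DIV 7.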

[10] = IUF_NPC2c_oligodendrocyte_migration_120hr: Leibniz Research Institute for Environmental Medicine (IUF) 120-hour Neural Progenitor Cell Migration Assay for Oligodendrocyte Migration (NPC2c) (AID 2284297);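 note: O4-positive oligodendrocyte migration distance divided by radial glia migration distance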
Method in brief: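 Human fetal neural progenitor spheres (0.3 mm) are plated on poly-D-lysine/laminin in N2 differentiation medium and exposed for 120 h, with half-medium renewal at day 3. Oligodendrocyte (O4+) migration distance comes from ICC imaging, normalised to radial glia migration.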

[11] = IUF_NPC2a_radial_glia_migration_120hr: Leibniz Research Institute for Environmental Medicine (IUF) 120-hour Neural Progenitor Cell Migration Assay for Radial Glia Migration (NPC2a) (AID 2284298)
Method in brief: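 Human fetal-cortex neural progenitor spheres (0.3 mm) plated on poly-D-lysine/laminin in N2 differentiation medium, exposed 120 h at 37C with half-medium renewal at day 3. Radial glia migration distance (um) measured from Hoechst-stained nuclei images; DMSO baseline.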

[12] = IUF_NPC2b_neuronal_migration_120hr: Leibniz Research Institute for Environmental Medicine (IUF) 120-hour Neural Progenitor Cell Migration Assay for Neuron Migration (NPC2b) (AID 2284300)
Method in brief: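 0.3 mm hNPC spheres on poly-D-lysine/laminin in N2 differentiation medium exposed 120 h, half-medium refresh day 3; 7 concentrations, DMSO max 0.1%. Neuron (TUBB3) distance from sphere core by ICC imaging, normalised to radial glia migration.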

[13] = IUF_NPC3_neuronal_differentiation_120hr: Leibniz Research Institute for Environmental Medicine (IUF) 120-hour Neuronal Differentiation Assay (NPC3) (AID 2284301)
Method in brief: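 Neuronal differentiation of primary human neural progenitors measured by high-content imaging: percent TUBB3+ of Hoechst+ nuclei within migrated area at 120 h, seven-point serial dilution plus solvent control, gain or loss relative to DMSO.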

[14] = IUF_NPC4_neurite_length_120hr: Leibniz Research Institute for Environmental Medicine (IUF) 120-hour Neuronal Morphology Assay for Neurite Length (NPC4) (AID 2284302)
Method in brief: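 Neurons from differentiating human fetal neural progenitor spheres are scored for average neurite length after five days of compound exposure. Fitting uses DMSO as negative control.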

[15] = IUF_NPC4_neurite_area_120hr: Leibniz Research Institute for Environmental Medicine (IUF) 120-hour Neuronal Morphology Assay for Neurite Area (NPC4) (AID 2284305; active = hit-call score of the fitted dose curve at least 0.9, where 1 is the maximum)
Method in brief: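 Endpoint at 120 h: automated imaging of TUBB3/Hoechst-stained differentiating human neural progenitor spheres, neurite area per neuron from skeletonization. DMSO solvent control, not above 0.1%, set the baseline; medium was half-replaced on day 3.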

[16] = IUF_NPC2-5_cytotoxicity_72hr: Cytotoxicity Assessment at 72 hours in the Leibniz Research Institute for Environmental Medicine (IUF) Neural Progenitor Cell Migration and Differentiation Assay for Cytotoxicity (NPC2-5) (AID 2284306; active = hit-call score of the fitted dose curve at least 0.9, where 1 is the maximum;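 note: LDH release into supernatant measured by resorufin fluorescence marking membrane damage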)
Method in brief: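 Primary human neural progenitor spheres migrate and differentiate on laminin. Compound is present from the start of differentiation, with DMSO kept at or below 0.1%. At 72 h, supernatant LDH is quantified fluorometrically, with values fitted in the positive direction.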

[17] = IUF_NPC2-5_cytotoxicity_120hr: Cytotoxicity Assessment at 120 hours in the Leibniz Research Institute for Environmental Medicine (IUF) Neural Progenitor Cell Migration and Differentiation Assay (NPC2-5) (AID 2284307; active = hit-call score of the fitted dose curve at least 0.9, where 1 is the maximum)
Method in brief: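 Human fetal (GW 16-19) neural progenitor spheres (0.3 mm) plated on poly-D-lysine/laminin in N2 differentiation medium, exposed 120 h with half-medium renewal at day 3; 7 concentrations plus solvent control, DMSO ≤0.1%. LDH release in supernatant read by resorufin fluorescence.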

[18] = IUF_NPC2-5_cell_number_120hr: Cell Number Assessment at 120 hours in the Leibniz Research Institute for Environmental Medicine (IUF) Neural Progenitor Cell Migration and Differentiation Assay (NPC2-5) (AID 2284308);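 note: count of Hoechst-stained nuclei in migration zone around plated human neural progenitor spheres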
Method in brief: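 Human fetal neural progenitor spheres (0.3 mm) plated on poly-D-lysine/laminin in N2 differentiation medium, exposed five days across 7 concentrations with half-medium refresh at day 3. Hoechst-positive nuclei counted in migration area at 120 h, relative to DMSO.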

[19] = IUF_NPC2-5_viability_120hr: Viability Assessment at 120 hours in the Leibniz Research Institute for Environmental Medicine (IUF) Neural Progenitor Cell Migration and Differentiation Assay (NPC2-5) (AID 2284312)
Method in brief: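 Human fetal (GW 16-19) neural progenitor spheres of 0.3 mm were plated on poly-D-lysine/laminin in N2 differentiation medium and exposed from day 0 for 120 h, with half-medium refresh at day 3. Viability was read as alamar blue resazurin-to-resorufin fluorescence against DMSO.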

[20] = CCTE_Mundy_HCI_iCellGluta_NOG_NeuriteLength: CCTE's Neurite Outgrowth Assay in iCellGluta cells for Neurite Length, Mundy Lab (AID 2284318; active = hit-call score of the fitted dose curve at least 0.9, where 1 is the maximum)
Method in brief: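 Automated high-content imaging of betaIII-tubulin (Alexa Fluor-488) and Hoechst-stained cells gave neurite length, normalized to the DMSO baseline.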

[21] = IUF_NPC1_cytotoxicity_72hr: Cytotoxicity Assessment at 72 hours in the Leibniz Research Institute for Environmental Medicine (IUF) Neural Progenitor Cell Proliferation Assay (NPC1) (AID 2284332; active = hit-call score of the fitted dose curve at least 0.9, where 1 is the maximum;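 note: rising LDH signal means more cytotoxicity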)
Method in brief: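 Cytotoxicity by LDH membrane-integrity assay on medium supernatants, fluorescence via resazurin reduction, after 3-day single exposure of primary hNPC spheres at 37C, pH 7.2-7.6 with growth factors. Fitted upward against baseline.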

[22] = CCTE_Mundy_HCI_iCellGluta_NOG_NeuronCount: CCTE's Neurite Outgrowth Assay in iCellGluta cells for Neuron Count, Mundy Lab (AID 2284340; active = hit-call score of the fitted dose curve at least 0.9, where 1 is the maximum;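 note: cells fixed about 48 h after compound addition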)
Method in brief: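 Neuron count read by automated high-content imaging of Hoechst 33342 and betaIII-tubulin/Alexa Fluor-488 labelling in human iPSC glutamatergic neurons. Activity fitted relative to DMSO.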

[23] = CCTE_Mundy_HCI_iCellGluta_NOG_NeuriteCount: CCTE's Neurite Outgrowth Assay in iCellGluta cells for Neurite Count, Mundy Lab (AID 2284342; active = hit-call score of the fitted dose curve at least 0.9, where 1 is the maximum;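 note: chemical exposure about 48 hours starting 2 hours after plating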)

Measured: outcome

Cc1[nH]n(C)c(=O)c1C(=O)c1ccc(C(F)(F)F)cc1S(C)(=O)=O
inactive: all assays above
